Screening results deposited in PubChem BioAssay by ICCB-Longwood Screening Facility, Harvard Medical School.
Mtb MbtI inh: MbtI salicylate synthase inhibitors, primary screen, biochemical, fluorescence intensity; hit rate 0.89% among 100,000; inhibition, % (test concentration not listed); purified MbtI enzyme, fluorescence intensity read-out; in the data active = inhibition mostly above about 56%, no sharp cut-off; inactive = mostly below about 77%
Target sequence (P9WFX0 whole entry, looked up): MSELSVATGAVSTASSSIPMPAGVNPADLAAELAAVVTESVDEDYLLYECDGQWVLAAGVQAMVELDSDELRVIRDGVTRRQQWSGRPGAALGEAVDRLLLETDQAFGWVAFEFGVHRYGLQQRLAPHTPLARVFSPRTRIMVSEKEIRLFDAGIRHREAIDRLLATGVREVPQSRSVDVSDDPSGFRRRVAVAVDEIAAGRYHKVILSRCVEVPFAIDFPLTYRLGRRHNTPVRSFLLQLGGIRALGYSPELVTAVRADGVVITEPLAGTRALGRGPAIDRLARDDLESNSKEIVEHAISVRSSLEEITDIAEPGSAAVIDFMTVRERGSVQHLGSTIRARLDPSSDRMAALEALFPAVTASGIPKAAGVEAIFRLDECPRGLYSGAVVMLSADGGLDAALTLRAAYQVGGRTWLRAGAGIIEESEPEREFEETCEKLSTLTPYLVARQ
AID504770: growth inhibition of E. coli YBA685, primary screen, V. cholerae RctB inhibitors | E. coli YBA685 rctB-dependent plasmid, OD600 growth, 3 h; stronger effect = lower value | hit rate 0.27% among 130,000 | z-score (concentration not given with the values) | AID 504770, 2011; in the data active = z-score below about -2, passing the limit was not always enough
MenB inh: M. tuberculosis MenB inhibitors, primary screen, biochemical, absorbance; 1,4-dihydroxy-2-naphthoyl-CoA synthase (Mycobacterium tuberculosis (strain ATCC 25618 / …; MenB enzyme assay, absorbance read-out; inhibition, % (no concentration beside the values); hit rate 0.43% among 100,000; AID 540299, 2011; in the data active = inhibition above about 21%, passing the limit was not always enough
PV pol inh: poliovirus RdRp elongation inhibitors, primary screen, biochemical, fluorescence polarization, total intensity; poliovirus polymerase elongation; stronger effect = lower value; % elongation, % (compound at 16.7 µg/mL); hit rate 0.66% among 150,000; AID 588519, 2011; in the data active = % elongation below about 90%
An asterisk follows results filed as active; . = no result shown; + = active, no number. An excerpt weighted towards active compounds, which were near 1.5% of everything screened.

SMILES | Mtb MbtI inh | AID504770 | MenB inh | PV pol inh
COc1ccc(CCNC(=O)c2ccc3c(c2)N(Cc2ccccc2F)C(=O)c2ccccc2S3(=O)=O)cc1OC | . | . | . | 110
CC(=O)Nc1ccc(C(=S)NCCCO)cc1 | 85 | -1.1 | -7 | 77*
O=c1cc(-c2ccc(O)cc2)oc2cc(O[C@@H]3O[C@H](CO)[C@@H](O)[C@H](O)[C@H]3O)cc(O)c12 | 3 | 0.2 | -9 | 99
O=C(CN1CCC(Cc2ccccc2)CC1)Nc1ccc2c(c1)OCCO2 | -11 | -0.4 | -16 | 106
N#CCCCn1c(O)c(N=NC(=O)C2COc3ccccc3O2)c2ccccc21 (stereo not given) | 14 | -0.25 | 0 | 99
Cc1cc(C(=O)CSc2nnc(SCC(=O)c3cc(C)n(CC4CCCO4)c3C)s2)c(C)n1CC1CCCO1 (stereo not given) | 51 | -1.9 | -30 | 105
Cc1ccc(/C=C2/NC(=O)N(Cc3ccc(Br)cc3)C2=O)o1 | 63 | 2 | -26 | 102
COC(=O)c1c(-c2cccs2)csc1NC(=O)c1cccc(Cl)c1 | . | . | . | 82*
S=C(c1ccc(Cl)cc1)N1CCCCC1 | 39 | 0.5 | -75 | 99
O=C1OCCN1/N=C/c1ccc([N+](=O)[O-])o1 | 8 | -4.3* | 2 | 98
COc1ccc(N2CCN(C(=O)CCC(=O)NNc3nc4ccccc4c4nc(C)nn34)CC2)cc1 | . | . | . | 87*
COc1ccc(CNC(=O)Nc2cn(CC(C)C)c(=O)c3ccccc23)c(OC)c1 | . | . | . | -10*
CC(C)Cn1cc(NC(=O)NCc2ccccc2)c2ccccc2c1=O | . | . | . | 12*
CC1Cc2scc[n+]2-c2ccccc2N1C=O (stereo not given) | . | -0.55 | 100* | 105
Cc1cccc(NC(=O)c2c(NC(=O)C(F)(F)F)sc3c2CCCCC3)c1 | . | . | . | 105
O=C(c1ccccc1Cl)N(Cc1ccco1)Cc1ccco1 | . | . | . | 108
Cc1ccc(C)c(C(=O)NCC(C)C)c1 | -18 | -0.35 | -2 | 101
O=C(CCN1C(=O)c2ccccc2C1=O)OCc1ccco1 | 0 | -0.5 | 1 | 90*
O=C(NCCc1ccc(Cl)cc1)c1ccc(CS(=O)(=O)c2ccc(Cl)cc2)o1 | . | . | . | 107
Cc1nc(SCc2ccccc2)n[nH]1 | -7 | -0.95 | -12 | 101
S=c1[nH]c2c(s1)sc1ccccc12 | 91* | 0.45 | -83 | 102
S=c1nc(-c2ccccc2)[nH]n1CN1CCc2ccccc2C1 | 96* | 1.9 | -13 | 99
CCOC(=O)c1c(-c2ccc(C)cc2)csc1NC(=O)c1cc(-c2ccc(C)c(F)c2)on1 | . | . | . | 111
NC(=S)N/N=C/c1ccc(N2CCOCC2)s1 | 89* | 0.25 | -266 | 81
CC(C)OCCCNc1ncnc2sc3c(c12)CCCC3 | . | . | . | -2.0*
SMILES | Mtb MbtI inh | AID504770 | MenB inh | PV pol inh
Cc1ccccc1NC(=O)c1ccc2c(O)c(S(=O)(=O)c3ccccc3)c(=O)[nH]c2c1 | . | . | . | 108
COc1cc(Cl)c(C)cc1NC(=S)N(Cc1ccccc1C)CC1CCC(C(=O)O)CC1 (stereo not given) | 52* | -0.2 | -11 | 98
C=C(C)CSc1n[nH]c(=S)s1 | 100 | -0.25 | 4 | 96
CC1=CC(=O)C(CCCC2=CC(=O)C=CC2=O)=CC1=O | 100* | 0.45 | 0 | 102
CCS(=O)(=O)c1ccc2oc(=O)c(/C=C(\O)C(C)(C)C)nc2c1 | 10 | -0.65 | 55* | 100
COc1ccccc1CNC(=O)Cn1c(-c2ccc(F)cc2)cc(C(C)=O)c1C | . | . | . | 99
O=C(O)c1nc(-c2ccccc2)cc(-c2ccccc2)n1 | 15 | 0.65 | 35* | 100
Cc1cccc(Cl)c1-n1sc(=O)n(CC2CC2)c1=O | 72* | -1.5 | -6 | 96
CC(=O)NC(NC(C)=O)c1ccc2c(c1)OCO2 | -5 | -0.05 | 31* | 102
COc1ccc2nc(SCC(=O)c3ccc(O)c(O)c3)[nH]c2c1 | 70* | -0.2 | 1 | 100
O=C(Cn1nnc(-c2ccncc2)n1)N(C1CCCCC1)C1CCCCC1 | 0 | -1 | + | 104
O=c1c(-c2ccc(I)cc2)[n+]([O-])c2ccccc2n1O | 43 | -0.7 | -114 | 101
Cc1nc2sc(C(=O)NCc3ccc(Cl)cc3)c(NC(=O)c3ccccc3)c2c(C)c1C | . | . | . | 102
CS(=O)(=O)c1ccc(F)cc1 | 2 | 0.45 | 7 | 103
Cc1ccccc1Nc1nc(N)nc(COC(=O)CCCN=C2NS(=O)(=O)c3ccccc32)n1 | -8 | 0.65 | -1 | 86*
O=C(N/N=C/c1ccco1)C1CN(S(=O)(=O)c2ccccc2)CCN1S(=O)(=O)c1ccccc1 (stereo not given) | 84* | -1.2 | -32 | 102
CC(C)(C)C1(O)C=C(O)C(=O)N1c1cccnc1 (stereo not given) | . | 0 | 53* | 103
